Reference: PubChem BioAssay (EPA / NIEHS)
Calls of active or inactive are those of the source. How the source made its calls: active means hit-call score of the fitted dose curve at least 0.9, where 1 is the maximum; inactive means score below 0.9.

Key:
[1] = read-out: Monokine induced gamma interferon (MIG), CXCL9 (gene 4283); assay: BSK_hDFCGF_MIG: BioMAP Diversity Plus: hDFCGF Assay for Monokine induced gamma interferon (MIG) Biomarker Activity (AID 2283063); conditions: primary human foreskin fibroblasts; actives raise or lower the signal
In short: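 ELISA read-out of MIG from primary human dermal fibroblasts 24 h post-dosing. Gain or loss of signal fitted bidirectionally, DMSO as baseline.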

[2] = read-out: Matrix Metallopeptidase 1 (MMP1), MMP1 (gene 4312); assay: BSK_hDFCGF_MMP1: BioMAP Diversity Plus: hDFCGF Assay for Matrix Metallopeptidase 1 (MMP1) Biomarker Activity (AID 2283064); conditions: primary human foreskin fibroblasts; actives raise or lower the signal
In short: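 ELISA read-out of MMP1 from human foreskin fibroblasts (primary skin cells), 24 h post-dose. Gain or loss of signal was fitted bidirectionally versus DMSO negative control; cytotoxicity was checked by SRB in parallel cultures.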

[3] = read-out: Vascular cell adhesion molecule 1 (VCAM1), VCAM1 (gene 7412); assay: BSK_hDFCGF_VCAM1: BioMAP Diversity Plus: hDFCGF Assay for Vascular cell adhesion molecule 1 (VCAM1) Biomarker Activity (AID 2283065); conditions: primary human foreskin fibroblasts; actives raise or lower the signal;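 on AC50: VCAM-1 protein level quantified by ELISA after 24 h chemical exposure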
In short: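 Primary human foreskin fibroblasts (hDFCGF system) were dosed with chemical and VCAM-1 was measured by ELISA 24 h later. Bidirectional curve fitting used DMSO as negative control and activity baseline.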

[4] = read-out: Plasminogen activator inhibitor-1 (PAI1), SERPINE1 (gene 5054); assay: BSK_hDFCGF_PAI1: BioMAP Diversity Plus: hDFCGF Assay for Plasminogen activator inhibitor-1 (PAI1) Biomarker Activity (AID 2283066); conditions: primary human foreskin fibroblasts; actives raise or lower the signal
In short: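 PAI-1 levels in human dermal foreskin fibroblasts were quantified by ELISA 24 h after dosing, with gain or loss analysed against DMSO. Overt cytotoxicity was checked by sulforhodamine B total-protein staining in parallel cultures.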

[5] = read-out: Intercellular Adhesion Molecule 1 (ICAM1), ICAM1 (gene 3383); assay: BSK_KF3CT_ICAM1: BioMAP Diversity Plus: KF3CT Assay for Intercellular Adhesion Molecule 1 (ICAM1) Biomarker Activity (AID 2283067); conditions: primary human keratinocytes with fibroblasts; actives raise or lower the signal
In short: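 Human keratinocyte plus foreskin fibroblast primary co-culture was exposed to chemical for 24 h. ICAM-1 was then quantified by ELISA, and the data were fit bidirectionally against DMSO as the negative control and baseline.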

[6] = read-out: Interferon-gamma inducible Protein 10 (IP10), CXCL10 (gene 3627); assay: BSK_KF3CT_IP10: BioMAP Diversity Plus: KF3CT Assay for Interferon-gamma inducible Protein 10 (IP10) Biomarker Activity (AID 2283068); conditions: primary human keratinocytes with fibroblasts; actives raise or lower the signal
In short: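 KF3CT co-culture (keratinocytes + foreskin fibroblasts), 24 h compound, IP-10 by ELISA; bidirectional fit vs DMSO baseline.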

[7] = BSK_KF3CT_SRB: Viability Assessment in the BioMAP Diversity Plus: KF3CT Assay (AID 2283069); conditions: primary human keratinocytes with fibroblasts;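 further: read 24 h after compound addition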
In short: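 SRB read-out at 560 nm (0.1% stain, TCA-fixed cells) gauges overt cytotoxicity in a human skin keratinocyte–fibroblast co-culture 24 h post-dosing. Signal change was fitted bidirectionally relative to DMSO control.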

[8] = read-out: Interleukin-1 alpha (IL1a), IL1A (gene 3552); assay: BSK_KF3CT_IL1a: BioMAP Diversity Plus: KF3CT Assay for Interleukin-1 alpha (IL1a) Biomarker Activity (AID 2283070); conditions: primary human keratinocytes with fibroblasts; actives raise or lower the signal
In short: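 Primary skin co-culture (keratinocytes, foreskin fibroblasts), 24 h exposure; ELISA for IL-1a; bidirectional curve fit vs DMSO.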

[9] = read-out: TIMP metallopeptidase inhibitor 2 (TIMP2), TIMP2 (gene 7077); assay: BSK_KF3CT_TIMP2: BioMAP Diversity Plus: KF3CT Assay for TIMP metallopeptidase inhibitor 2 (TIMP2) Biomarker Activity (AID 2283071); conditions: primary human keratinocytes with fibroblasts; actives raise or lower the signal
In short: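 TIMP-2 measured by ELISA at 24 h in human keratinocyte/fibroblast primary co-cultures exposed to chemicals. Both increases and decreases were fitted against DMSO. Parallel cultures were stained with SRB for total protein as an overt-cytotoxicity check.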

[10] = read-out: C-C motif chemokine 2 (Homo sapiens) (UniProt P13500); assay: BSK_KF3CT_MCP1: BioMAP Diversity Plus: KF3CT Assay for Monocyte Chemoattractant Protein 1 (MCP1/CCL2) Biomarker Activity (AID 2283073); conditions: primary human keratinocytes with fibroblasts; actives raise or lower the signal
In short: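 Human keratinocyte plus foreskin fibroblast primary co-culture exposed to chemical for 24 h. MCP-1 levels measured by ELISA. Bidirectional curve fitting relative to DMSO negative control as baseline.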

[11] = read-out: Matrix Metallopeptidase 9 (MMP9), MMP9 (gene 4318); assay: BSK_KF3CT_MMP9: BioMAP Diversity Plus: KF3CT Assay for Matrix Metallopeptidase 9 (MMP9) Biomarker Activity (AID 2283074); conditions: primary human keratinocytes with fibroblasts; actives raise or lower the signal
In short: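 ELISA read-out of MMP-9 at 24 h post-dosing in a co-culture of human skin keratinocytes and foreskin fibroblasts. Gain or loss of signal was fitted in both directions against DMSO.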

[12] = read-out: urokinase plasminogen activator (uPA), PLAU (gene 5328); assay: BSK_KF3CT_uPA: BioMAP Diversity Plus: KF3CT Assay for urokinase plasminogen activator (uPA) Biomarker Activity (AID 2283075); conditions: primary human keratinocytes with fibroblasts; actives raise or lower the signal
In short: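 Skin co-culture (keratinocytes + foreskin fibroblasts), human primary; 24 h post-dose; uPA by ELISA; gain/loss fit vs DMSO baseline.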

CD40, CD40 (gene 958) = assay: BSK_LPS_CD40: BioMAP Diversity Plus: LPS Assay for CD40 Biomarker Activity (AID 2283076); conditions: primary human HUVEC with PBMC; actives raise or lower the signal
In short: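 Primary human umbilical vein endothelial cells co-cultured with peripheral blood mononuclear cells, LPS-stimulated, were dosed with chemical and read 24 h later. CD40 levels were measured by ELISA and fitted bidirectionally against DMSO as negative control and baseline.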

[13] = read-out: E-selectin (Homo sapiens) (UniProt P16581); assay: BSK_LPS_Eselectin: BioMAP Diversity Plus: LPS Assay for Eselectin Biomarker Activity (AID 2283077); conditions: primary human HUVEC with PBMC; actives raise or lower the signal
In short: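 Human umbilical vein endothelial cells co-cultured with peripheral blood mononuclear cells under LPS stimulation; E-selectin measured by ELISA 24 h after chemical dosing. Activity fitted bidirectionally against DMSO as negative control and baseline.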

[14] = read-out: Interleukin-8 (IL8), CXCL8 (gene 3576); assay: BSK_LPS_IL8: BioMAP Diversity Plus: LPS Assay for Interleukin-8 (IL8) Biomarker Activity (AID 2283078); conditions: primary human HUVEC with PBMC; actives raise or lower the signal
In short: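 Human umbilical vein endothelial cells co-cultured with PBMC were stimulated with LPS; IL-8 levels were measured by ELISA 24 h after chemical dosing. Activity was fitted bidirectionally against DMSO as negative control and baseline.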

[15] = BSK_LPS_SRB: Viability Assessment in the BioMAP Diversity Plus: LPS Assay (AID 2283079); conditions: primary human HUVEC with PBMC;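 further: total protein by sulforhodamine B absorbance as a cytotoxicity measure; measured one day after compound addition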
In short: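 Human umbilical vein endothelial cells co-cultured with PBMC (LPS system) were dosed for 24 h. Total protein was stained with 0.1% sulforhodamine B after 10% TCA fixation, read at 560 nm, and fitted bidirectionally against DMSO baseline.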

[16] = read-out: Interleukin-1 alpha (IL1a), IL1A (gene 3552); assay: BSK_LPS_IL1a: BioMAP Diversity Plus: LPS Assay for Interleukin-1 alpha (IL1a) Biomarker Activity (AID 2283080); conditions: primary human HUVEC with PBMC; actives raise or lower the signal
In short: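 Human umbilical vein endothelial cells co-cultured with peripheral blood mononuclear cells were LPS-stimulated and exposed to test chemicals for 24 h. IL-1 alpha was quantified by ELISA, with bidirectional curve fitting against DMSO as the negative control and baseline.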

[17] = read-out: Monocyte Chemoattractant Protein-1 (MCP1), CCL2 (gene 6347); assay: BSK_LPS_MCP1: BioMAP Diversity Plus: LPS Assay for Monocyte Chemoattractant Protein-1 (MCP1) Biomarker Activity (AID 2283081); conditions: primary human HUVEC with PBMC; actives raise or lower the signal;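 on AC50: co-culture stimulated with LPS; secreted MCP-1 protein quantified by ELISA in culture supernatant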
In short: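 HUVEC plus PBMC co-culture (human primary cells, LPS system) exposed to test chemical for 24 h; MCP-1 measured by ELISA. Bidirectional curve fitting against DMSO baseline; parallel SRB total-protein staining flags overt cytotoxicity.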

[18] = BSK_LPS_PGE2: BioMAP Diversity Plus: LPS Assay for Prostaglandin E2 (PGE2) Biomarker Activity (AID 2283082); conditions: primary human HUVEC with PBMC; actives raise or lower the signal
In short: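 PGE2 release measured by ELISA in an LPS-activated co-culture of human umbilical vein endothelial cells and peripheral blood mononuclear cells, read at 24 h post-dosing. DMSO served as baseline for bidirectional curve fitting.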

[19] = read-out: Transforming growth factor beta 1 (TGFb1), TGFB1 (gene 7040); assay: BSK_KF3CT_TGFb1: BioMAP Diversity Plus: KF3CT Assay for Transforming growth factor beta 1 (TGFb1) Biomarker Activity (AID 2283072); conditions: primary human keratinocytes with fibroblasts; actives raise or lower the signal
In short: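 ELISA quantifies TGF-b1 at 24 h post-dose in a primary human skin co-culture of keratinocytes and fibroblasts, with gain or loss judged against DMSO. Parallel SRB total-protein staining flags overt cytotoxicity.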

Measured: AC50

E-selectin (Homo sapiens), sequence (P16581 whole entry, looked up): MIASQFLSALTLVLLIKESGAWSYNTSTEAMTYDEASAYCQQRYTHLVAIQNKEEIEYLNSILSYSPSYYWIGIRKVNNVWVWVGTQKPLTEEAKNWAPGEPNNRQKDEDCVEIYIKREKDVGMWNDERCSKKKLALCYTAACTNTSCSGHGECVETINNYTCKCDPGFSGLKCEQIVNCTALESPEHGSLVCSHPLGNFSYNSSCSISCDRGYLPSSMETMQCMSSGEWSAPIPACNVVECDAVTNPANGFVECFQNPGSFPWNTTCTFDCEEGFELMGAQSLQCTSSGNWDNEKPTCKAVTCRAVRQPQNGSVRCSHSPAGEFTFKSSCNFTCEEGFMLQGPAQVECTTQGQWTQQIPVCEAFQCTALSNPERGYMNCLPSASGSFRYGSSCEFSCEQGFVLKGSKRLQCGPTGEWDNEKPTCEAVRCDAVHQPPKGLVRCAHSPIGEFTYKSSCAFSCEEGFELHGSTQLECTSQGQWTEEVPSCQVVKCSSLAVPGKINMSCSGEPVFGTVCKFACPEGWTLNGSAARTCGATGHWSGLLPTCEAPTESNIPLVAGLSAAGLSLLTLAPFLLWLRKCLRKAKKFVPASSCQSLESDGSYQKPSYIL

Oc1cc(Cl)c(Cl)cc1Cl
active: [3] 7.54 µM | [4] 34 µM | [10] 20 µM | CD40, CD40 (gene 958) 14.1 µM | [13] 34.1 µM | [14] 32.3 µM | [15] 25.7 µM | [16] 32.6 µM | [17] 30.2 µM
not listed: [19]
inactive: all other assays above

CC(C)(COCC1CO1)COCC1CO1 (stereo not drawn)
inactive: all assays above

Clc1cccc(Cl)c1
not listed: [8] | [9] | [19]
inactive: all other assays above

c1ccc2sc(SNC3CCCCC3)nc2c1
active: [16] 30.2 µM
not listed: [8] | [19]
inactive: all other assays above

C#CCOC(=O)/C=C(C)/C=C/CC(C)CCCC(C)C (stereo not drawn)
active: [3] 5.7 µM | [4] 11.6 µM | CD40, CD40 (gene 958) 20 µM | [13] 20 µM | [14] 0.242 µM
not listed: [19]
inactive: all other assays above

Cc1cc(Cl)ccc1OC(C)C(=O)O (stereo not drawn)
not listed: [8] | [9]
inactive: all other assays above

COc1ccccc1N
not listed: [8] | [9] | [19]
inactive: all other assays above
